# Source: PubChem
# ADAM17 inh: inhibitors of human ADAM17 | recombinant ADAM17, EDANS/DABCYL FRET peptide cleavage | inhibition, % at 6.95 µM | 370,000 tested, 0.83% active;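 active = inhibition above the mean of compounds lying between control limits plus 3 SD, set per campaign, cut at about 8.5% in these data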;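 also: 0% = DMSO-only wells as the low control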
# Target sequence (P78536 215-824 limits assumed): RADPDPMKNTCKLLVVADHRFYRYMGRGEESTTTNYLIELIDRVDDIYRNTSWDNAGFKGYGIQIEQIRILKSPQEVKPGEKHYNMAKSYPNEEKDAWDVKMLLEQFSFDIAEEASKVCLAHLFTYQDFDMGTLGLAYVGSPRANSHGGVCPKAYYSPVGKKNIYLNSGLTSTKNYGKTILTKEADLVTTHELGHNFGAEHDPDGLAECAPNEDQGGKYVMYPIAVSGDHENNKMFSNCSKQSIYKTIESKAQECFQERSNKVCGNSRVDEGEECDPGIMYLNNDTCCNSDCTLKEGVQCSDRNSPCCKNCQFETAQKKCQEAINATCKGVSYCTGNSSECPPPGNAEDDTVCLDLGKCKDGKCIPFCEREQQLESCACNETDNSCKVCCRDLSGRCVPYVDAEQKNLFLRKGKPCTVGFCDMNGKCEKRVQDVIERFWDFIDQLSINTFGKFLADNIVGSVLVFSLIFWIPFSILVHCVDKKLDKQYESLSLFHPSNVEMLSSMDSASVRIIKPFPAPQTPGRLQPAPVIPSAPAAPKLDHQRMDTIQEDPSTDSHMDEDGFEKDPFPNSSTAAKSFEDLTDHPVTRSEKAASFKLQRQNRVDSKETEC
# PLC-beta3 inh: blocks human PLC-beta3 enzyme activity | Q01970 | Purified PLC-beta3, fluorogenic substrate, fluorescence | inhibition, % at 12.2 µM | 370,000 tested, 0.18% active | AID 720704; in the data active = inhibition above about 11%;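 also: 0% = median of compound wells on plate and 100% = full blocker control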
# PLC-gamma1 inh: inhibitors of human phospholipase C gamma1; purified PLC-gamma1, fluorogenic substrate, fluorescence; inhibition, % at 12.2 µM; 370,000 tested, 0.84% active; in the data active = inhibition above about 9.5%
# proKLK7 act: activators of human kallikrein-7 zymogen. P49862. purified proKLK7, EDANS-DABCYL substrate fluorescence; 100% is mature enzyme control, 0% vehicle. activation, % at 7 µM. 370,000 tested, 0.9% active;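 active = activation above the mean of all tested compounds plus 3 SD, computed per campaign excluding outliers beyond control limits, cut at about 13% in these data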
# ADAM10 inh: inhibitors of human ADAM10; recombinant ADAM10, EDANS/DABCYL FRET peptide cleavage, 3 h; inhibition, % at 7 µM; 370,000 tested, 0.62% active; AID 720582;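 active = inhibition above a per-campaign cutoff equal to the mean of compounds falling between control-based bounds plus 3 SD, cut at about 20% in these data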;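 also: 0% = DMSO wells while the 100% control is not disclosed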
# proKLK7 act conf: confirmation of human kallikrein-7 zymogen activators. shares compounds with proKLK7 act. purified proKLK7, EDANS-DABCYL substrate fluorescence; scaled: vehicle 0, mature enzyme 100. activation, % at 7 µM. 3,200 tested, 68% active. AID 686949;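 active = activation, as change over the incubation, above the mean of all tested compounds plus 3 SD, cut at about 13% in these data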
# EDANS interfere: counter-screen for kallikrein-7 activators: EDANS-DABCYL optical interference | shares compounds with proKLK7 act | EDANS-DABCYL substrate fluorescence interference, no enzyme, 4 h; solvent 0%, active enzyme control 100% | activation, % at 7 µM | 3,200 tested, 80% active;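 active = activation above the all-compound mean plus 3 SD, ignoring values outside control-based bounds, cut at about 4.8% in these data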;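 also: value is the 4 h activation minus the activation read at time zero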
# EDANS interf: optically interferes with EDANS-DABCYL fluorescence, kallikrein-7 activator counter-screen. shares compounds with proKLK7 act. EDANS-DABCYL peptide fluorescence interference, no enzyme. EC50, µM. 250 tested, 20% active;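 active = compounds that raise the fluorescence signal in this interference counterscreen, with EC50 at or below 10 µM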;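 also: intact quenched peptide substrate alone read at 355 nm excitation and 520 nm emission; signal is fluorescence gain from T0 to T4 after four hours at room temperature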
# Numbers without * were called inactive; i = inactive; nt = no result shown. Only some compounds are listed: those with a hit (about 2.9% of all), similar ones and a draw of the others.
SMILES,ADAM17 inh,PLC-beta3 inh,PLC-gamma1 inh,proKLK7 act,ADAM10 inh,proKLK7 act conf,EDANS interfere,others
CC(C)c1cc(NCC2CCCO2)n2c(nc3ccccc32)c1C#N (stereo not given),i,i,i,21*,i,-12,-17,
Cc1csc(NC(=O)CS(=O)(=O)c2ccccc2)n1,-7,-6,0,0,1,nt,nt,
CCc1cc2c(=O)c(-c3nc4ccccc4n3C)c(C)oc2cc1OC(C)=O,-30,-133,-102,38*,-77,69*,66*,
CC(=O)Nc1oc(-c2cccc3ccccc23)nc1C#N,-420,i,i,78*,i,72*,72*,
CCOC(=O)C1CCCN(C(=O)c2cc(-c3ccco3)nc3ccccc23)C1 (stereo not given),-278,-323,-263,31*,i,31*,34*,
CCCCN(C)CCNC(=O)c1cc2c(-c3cccc(OC)c3)nn(C)c2s1,-95,-263,-204,13*,-198,10,15*,
O=C(CCn1nc(-c2ccc(Cl)cc2)c2ccccc2c1=O)Nc1cccnc1,-1,-2,2,1,1,nt,nt,
O=c1c2ccccc2c(/C=N/NS(=O)(=O)c2ccccc2)c(O)n1-c1ccccn1,-44,-162,-133,46*,-140,92*,94*,
O=C(C[n+]1ccn(-c2ccccc2)c1)c1ccc([N+](=O)[O-])cc1,-5,-6,0,0,0,nt,nt,
Fc1ccc(C2=Nc3cccc4cccc(c34)N2)cc1,-1,-3,-3,0,-1,nt,nt,
O=C1c2ccsc2SCCN1Cc1cccc(Cl)c1,-3,0,2,0,4,nt,nt,
COc1cccc2c(=S)c(CCC(C)=O)c(C)[nH]c12,-119,-188,-178,21*,-362,22*,24*,
COc1ccc(C2C(C(=O)N3CCOCC3)=C(C)NC3=C2C(=O)CC(C)(C)C3)c(OC)c1 (stereo not given),-394,i,i,18*,i,31*,20*,EDANS interf=>23
CCOC(=O)Cc1c(C)c2ccc(N(CC)CC)cc2oc1=O,i,i,i,76*,i,-7,-26,
c1cc2c3c(cccc3c1)C(N1CCOCC1)=N2,-22,-456,-348,44*,-107,47*,46*,
CCC(C)NC(=O)c1cc(-c2cccs2)nc2ccccc12 (stereo not given),-491,i,-412,26*,i,-15,-27,
CC(=O)OCCn1c2nc(=O)[nH]c(=O)c-2nc2cc(C)c(C)cc21,-13,i,i,31*,-40,62*,71*,
CN(C(=O)c1ccncc1)c1nnc(-c2cnccn2)s1,-4,-87,-64,33*,-15,77*,82*,
COc1ccc2c(c1)c1ncn(CC3CCCO3)c(=O)c1n2C (stereo not given),i,-425,-446,13*,i,3,4,
Cc1ccc(S(=O)(=O)CCC(=O)Oc2ccc3c(C)cc(=O)oc3c2)cc1,i,i,i,24*,i,123*,109*,
O=c1c2ccccc2oc2cc(NCCCN3CCOCC3)ccc12,i,i,i,75*,i,65*,64*,
CC(=O)N=c1sc2ccccc2n1C,-2,-2,4,0,-4,nt,nt,
COc1cc2c(cc1OC)CN(C(=O)CN1CCN(S(=O)(=O)c3ccccc3Br)CC1)CC2,-57,-278,-186,30*,-190,1,0,
c1ccc(-c2cc(-c3nnc4sc(Cc5cccs5)nn34)[nH]n2)cc1,-1,-1,0,0,-3,nt,nt,
CCC(NC(=O)OCc1ccccc1)C(=O)Oc1ccc2ccc(=O)oc2c1 (stereo not given),i,i,i,75*,i,434*,455*,
SMILES,ADAM17 inh,PLC-beta3 inh,PLC-gamma1 inh,proKLK7 act,ADAM10 inh,proKLK7 act conf,EDANS interfere,others
CCOC(=O)c1cc2c(=O)n3ccccc3nc2n(C(C)C)c1=NC(=O)c1ccncc1,i,i,i,37*,i,56*,62*,
CN1C(=O)OC(C)(CCc2ccccc2)C1(C)O (stereo not given),1,3,4,-1,15,nt,nt,
O=C(CSc1nnc(SCc2cccc3ccccc23)s1)Nc1ccc(C(=O)O)cc1,3,-1,1,0,1,nt,nt,
CC(C)C(=O)N1CCC(Oc2cccnc2)CC1,-5,1,-1,0,-10,nt,nt,
Nc1c2c(nc3ccccc13)N(c1ccccc1)CC2,-470,i,i,70*,i,20*,21*,
Nc1nc2ccccc2cc1S(=O)(=O)c1ccccc1,-284,-333,-212,13*,i,7,10*,
C[C@H]1COc2cc(N3CCSCC3)ccc2S(=O)(=O)N1C,-7,-2,0,-1,-17,nt,nt,
COc1ccccc1-c1c(C)oc2c(CN3CCN(CCO)CC3)c(O)ccc2c1=O,i,i,i,72*,i,68*,75*,
NC(=O)c1sc2nc(N3CCOCC3)c3c(c2c1N)CCCC3,-334,i,i,21*,i,-1,0,
CCc1cc2c(=O)oc(-c3ccc(F)cc3)nc2s1,-1,-39,-35,0,2,nt,nt,
Cn1c(CSc2nc3ccccc3s2)n[nH]c1=S,-4,1,-4,0,0,nt,nt,
C=CCNC(=O)c1cc(Cl)ccc1Cl,-3,2,0,0,0,nt,nt,
O=C(OCCN1CCN(C2CN(Cc3cn(Cc4ccc([N+](=O)[O-])cc4)nn3)S(=O)(=O)C2)CC1)c1cc2ccccc2o1 (stereo not given),-3,2,1,0,1,nt,nt,
CC(C)C1NC(C(=O)O)Cc2c1[nH]c1ccccc21 (stereo not given),-216,-384,-373,30*,i,56*,49*,
C[C@@H]1ON(C)[C@H]2C[C@H]3c4[nH]c5ccccc5c4CCN3C(=O)[C@@H]12,-204,-310,-241,15*,i,3,2,
CCCCCCCOC(=O)C1=C(C)Nc2ncnn2C1c1cccs1 (stereo not given),0,2,2,-1,1,nt,nt,
C/C(=N\NC(=O)CNc1cccc2ccccc12)c1ccccc1,-155,-117,-96,46*,i,2,2,
CCCCOc1ccc(CSCCN=C(N)N)cc1,-1,3,0,1,7,nt,nt,
CCCOc1ccc2cc(-c3ccccn3)c(=O)oc2c1,i,i,i,25*,i,55*,67*,
